1 sequence from paper PMC7862700, “An all-to-all approach to the identification of sequence-specific readers for epigenetic DNA modifications on cytosine” can be followed below.

Holding throughout (assay): DAPPL (digital affinity profiling via proximity ligation, sequencing); 10 mM Tris-HCl pH 7.5, 50 mM NaCl, 1 mM DTT, 4% glycerol, room temperature, 30 min; GST-TFs on glutathione beads, 16-mer random dsDNA library, 0.1% formaldehyde crosslink after washing; high values mean tight binding
The target of one test is T1, FLI1 (Homo sapiens, UniProt Q01543 1-452).
T1 sequence: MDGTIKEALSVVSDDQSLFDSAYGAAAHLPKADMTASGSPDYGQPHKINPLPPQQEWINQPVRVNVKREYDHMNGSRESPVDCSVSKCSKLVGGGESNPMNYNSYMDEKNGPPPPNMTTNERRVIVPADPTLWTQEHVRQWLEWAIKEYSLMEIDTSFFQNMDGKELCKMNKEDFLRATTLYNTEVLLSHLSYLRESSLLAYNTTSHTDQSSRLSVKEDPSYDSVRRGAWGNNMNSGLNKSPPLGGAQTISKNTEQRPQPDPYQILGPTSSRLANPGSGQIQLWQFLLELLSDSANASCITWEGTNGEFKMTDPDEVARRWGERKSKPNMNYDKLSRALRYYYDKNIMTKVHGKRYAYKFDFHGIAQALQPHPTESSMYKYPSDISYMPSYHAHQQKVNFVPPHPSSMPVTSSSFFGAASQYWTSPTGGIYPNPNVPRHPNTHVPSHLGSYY
The note with it: protein: recombinant; tags: N-terminal GST; dsDNA, one strand shown. In short, it runs like this:
(§1)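 The binding signal reported is, for every hexamer, its read frequency for a factor over its read frequency for the tag-only sample. Reads came from pools of yeast-expressed, GST-fused human transcription factors on glutathione beads, barcoded with DNA and mixed with that sample, which were incubated with 200 nmole of a random double-stranded 16-mer DNA library in Tris/NaCl/DTT/glycerol buffer at room temperature for 30 min. After washing, the pools were crosslinked with 0.1% formaldehyde, proximity-ligated with BsaI/T4 ligase for 1 h at 37 °C, PCR-amplified and sequenced on an Illumina NextSeq500.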

In a further test the target is T2, ELK1 (Homo sapiens, UniProt P19419 1-428).
T2 sequence: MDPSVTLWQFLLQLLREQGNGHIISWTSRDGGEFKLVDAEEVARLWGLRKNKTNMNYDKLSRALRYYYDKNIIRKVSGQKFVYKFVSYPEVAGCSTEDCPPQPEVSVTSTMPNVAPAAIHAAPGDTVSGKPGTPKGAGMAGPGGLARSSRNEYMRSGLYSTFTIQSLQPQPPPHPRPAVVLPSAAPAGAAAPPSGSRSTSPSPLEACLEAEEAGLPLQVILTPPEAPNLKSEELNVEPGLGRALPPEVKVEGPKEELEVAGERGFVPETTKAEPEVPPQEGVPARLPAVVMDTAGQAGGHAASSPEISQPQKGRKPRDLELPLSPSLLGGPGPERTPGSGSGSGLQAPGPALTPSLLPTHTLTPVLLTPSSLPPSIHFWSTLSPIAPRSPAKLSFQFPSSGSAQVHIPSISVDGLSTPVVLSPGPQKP
The note with it: protein: recombinant; tags: N-terminal GST; dsDNA, one strand shown. In short, it runs like this:
as §1

For the next test, the target named is T3, GABPA (Homo sapiens, UniProt Q06546 1-454).
T3 sequence: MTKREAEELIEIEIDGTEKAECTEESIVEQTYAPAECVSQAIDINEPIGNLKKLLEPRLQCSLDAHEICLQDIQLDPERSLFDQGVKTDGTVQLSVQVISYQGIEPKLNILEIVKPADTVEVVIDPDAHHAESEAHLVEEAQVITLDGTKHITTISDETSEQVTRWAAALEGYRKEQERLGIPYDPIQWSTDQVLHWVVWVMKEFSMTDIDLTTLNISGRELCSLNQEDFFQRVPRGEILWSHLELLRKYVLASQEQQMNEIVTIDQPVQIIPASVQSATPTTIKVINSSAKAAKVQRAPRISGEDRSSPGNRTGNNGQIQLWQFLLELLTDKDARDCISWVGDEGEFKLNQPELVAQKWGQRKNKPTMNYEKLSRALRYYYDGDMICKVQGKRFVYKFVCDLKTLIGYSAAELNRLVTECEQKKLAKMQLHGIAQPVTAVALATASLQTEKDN
Conditions: protein: recombinant; tags: N-terminal GST; dsDNA, one strand shown. A digest of the protocol:
as §1

A further test concerns the target T4, ERG (Homo sapiens, UniProt P11308 1-479).
T4 sequence: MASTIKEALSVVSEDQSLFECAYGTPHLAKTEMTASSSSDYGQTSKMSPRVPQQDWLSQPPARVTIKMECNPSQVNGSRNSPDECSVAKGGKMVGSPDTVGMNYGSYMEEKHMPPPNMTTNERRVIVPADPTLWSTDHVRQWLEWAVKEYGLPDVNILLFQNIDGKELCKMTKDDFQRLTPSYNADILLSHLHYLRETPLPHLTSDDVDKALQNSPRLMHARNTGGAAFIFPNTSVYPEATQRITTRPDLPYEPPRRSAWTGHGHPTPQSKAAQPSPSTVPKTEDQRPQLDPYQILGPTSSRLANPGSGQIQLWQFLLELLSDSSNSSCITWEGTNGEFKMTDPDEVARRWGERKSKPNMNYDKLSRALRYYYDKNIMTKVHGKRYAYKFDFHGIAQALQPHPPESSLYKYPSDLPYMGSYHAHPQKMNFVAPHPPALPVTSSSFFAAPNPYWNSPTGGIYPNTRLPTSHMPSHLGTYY
The note with it: protein: recombinant; tags: N-terminal GST; dsDNA, one strand shown. A digest of the protocol: as §1

For a further test, the target named is ELF1 (Homo sapiens, UniProt P32519 1-619). Conditions: protein: recombinant; tags: N-terminal GST; dsDNA, one strand shown. A digest of the protocol: as §1
ELF1, sequence (P32519 whole entry): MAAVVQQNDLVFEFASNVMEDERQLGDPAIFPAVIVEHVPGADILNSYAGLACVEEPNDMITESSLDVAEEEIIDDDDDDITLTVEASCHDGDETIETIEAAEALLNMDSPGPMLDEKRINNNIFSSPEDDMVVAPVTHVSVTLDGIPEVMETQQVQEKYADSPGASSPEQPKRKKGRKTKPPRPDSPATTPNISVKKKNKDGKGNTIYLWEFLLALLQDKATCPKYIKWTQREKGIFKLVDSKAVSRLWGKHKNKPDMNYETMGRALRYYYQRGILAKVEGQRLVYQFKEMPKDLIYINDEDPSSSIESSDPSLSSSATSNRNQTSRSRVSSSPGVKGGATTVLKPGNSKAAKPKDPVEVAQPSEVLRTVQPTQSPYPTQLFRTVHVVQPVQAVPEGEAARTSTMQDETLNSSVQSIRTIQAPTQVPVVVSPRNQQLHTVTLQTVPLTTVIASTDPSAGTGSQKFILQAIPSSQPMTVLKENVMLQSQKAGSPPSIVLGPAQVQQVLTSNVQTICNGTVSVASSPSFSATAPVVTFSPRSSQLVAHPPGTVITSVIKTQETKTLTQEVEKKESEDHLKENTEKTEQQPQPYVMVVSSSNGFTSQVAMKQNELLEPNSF
In the next test the target is SPI1 (Homo sapiens, UniProt P17947 1-270). Conditions: protein: recombinant; tags: N-terminal GST; dsDNA, one strand shown. In short, it runs like this:
as §1

The next test deals with SPIB (Homo sapiens, UniProt Q01892 1-262). The note with it: protein: recombinant; tags: N-terminal GST; dsDNA, one strand shown. A digest of the protocol:
as §1

In the next test the target is T5, ELK3 (Homo sapiens, UniProt P41970 1-407).
T5 sequence: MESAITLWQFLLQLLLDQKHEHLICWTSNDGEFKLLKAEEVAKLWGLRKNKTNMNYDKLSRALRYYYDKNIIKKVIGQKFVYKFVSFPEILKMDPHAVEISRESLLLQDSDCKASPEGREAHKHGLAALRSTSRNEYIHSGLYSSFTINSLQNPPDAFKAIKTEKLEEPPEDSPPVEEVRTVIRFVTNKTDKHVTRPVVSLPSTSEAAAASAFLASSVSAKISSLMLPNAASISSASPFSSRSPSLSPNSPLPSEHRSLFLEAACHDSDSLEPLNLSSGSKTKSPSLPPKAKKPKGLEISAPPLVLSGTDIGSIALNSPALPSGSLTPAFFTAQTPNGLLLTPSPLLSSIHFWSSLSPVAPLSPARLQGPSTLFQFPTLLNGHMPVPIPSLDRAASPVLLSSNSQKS
The note with it: protein: recombinant; tags: N-terminal GST; dsDNA, one strand shown. In short, it runs like this:
as §1

In the next test the target is T6, FEV (Homo sapiens, UniProt Q99581 1-238).
T6 sequence: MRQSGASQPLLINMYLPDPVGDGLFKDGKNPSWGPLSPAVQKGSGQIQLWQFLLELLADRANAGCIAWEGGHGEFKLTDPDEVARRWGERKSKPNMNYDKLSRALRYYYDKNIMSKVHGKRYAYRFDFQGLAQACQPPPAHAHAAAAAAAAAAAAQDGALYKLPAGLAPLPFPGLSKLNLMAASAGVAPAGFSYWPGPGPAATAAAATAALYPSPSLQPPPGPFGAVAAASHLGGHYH
The note with it: protein: recombinant; tags: N-terminal GST; dsDNA, one strand shown. In short, it runs like this: as §1

In another test the target is ETV5 (Homo sapiens, UniProt P41161 1-510). Conditions: protein: recombinant; tags: N-terminal GST; dsDNA, one strand shown. A digest of the protocol:
as §1

The target in a further test is HSF1 (Homo sapiens, UniProt Q00613 1-529). The note with it: protein: recombinant; tags: N-terminal GST; chain copies: 3; dsDNA, one strand shown. In short, it runs like this: as §1
HSF1, sequence (Q00613 whole entry): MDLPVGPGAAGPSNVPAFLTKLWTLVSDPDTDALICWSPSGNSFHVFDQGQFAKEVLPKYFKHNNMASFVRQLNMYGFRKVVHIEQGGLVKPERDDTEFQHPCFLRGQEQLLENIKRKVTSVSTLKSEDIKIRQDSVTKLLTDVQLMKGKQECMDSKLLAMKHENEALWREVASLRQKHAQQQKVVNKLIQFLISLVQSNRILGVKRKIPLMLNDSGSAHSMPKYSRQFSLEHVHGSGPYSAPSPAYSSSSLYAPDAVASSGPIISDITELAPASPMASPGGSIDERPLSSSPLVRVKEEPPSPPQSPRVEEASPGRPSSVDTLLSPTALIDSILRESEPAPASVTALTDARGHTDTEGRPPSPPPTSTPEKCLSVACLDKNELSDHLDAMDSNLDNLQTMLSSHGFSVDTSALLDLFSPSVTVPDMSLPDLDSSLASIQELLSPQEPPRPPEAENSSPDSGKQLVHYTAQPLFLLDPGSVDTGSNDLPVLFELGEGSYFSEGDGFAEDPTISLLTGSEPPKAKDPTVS
The next test deals with T7, SPIC (Homo sapiens, UniProt Q8N5J4 1-248).
T7 sequence: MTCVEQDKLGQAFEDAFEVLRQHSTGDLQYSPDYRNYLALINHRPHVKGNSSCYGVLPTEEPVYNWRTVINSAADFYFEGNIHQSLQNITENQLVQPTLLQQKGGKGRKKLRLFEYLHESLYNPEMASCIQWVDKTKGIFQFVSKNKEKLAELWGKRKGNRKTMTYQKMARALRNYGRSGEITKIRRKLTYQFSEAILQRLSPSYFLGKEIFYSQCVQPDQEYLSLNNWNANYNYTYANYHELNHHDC
Conditions: protein: recombinant; tags: N-terminal GST; dsDNA, one strand shown. In short, it runs like this:
as §1

For another test, the target named is ELF4 (Homo sapiens, UniProt Q99607 1-663). Conditions: protein: recombinant; tags: N-terminal GST; dsDNA, one strand shown. In short, it runs like this:
as §1

Another test addresses T8, ELK4 (Homo sapiens, UniProt P28324-2 1-405).
T8 sequence: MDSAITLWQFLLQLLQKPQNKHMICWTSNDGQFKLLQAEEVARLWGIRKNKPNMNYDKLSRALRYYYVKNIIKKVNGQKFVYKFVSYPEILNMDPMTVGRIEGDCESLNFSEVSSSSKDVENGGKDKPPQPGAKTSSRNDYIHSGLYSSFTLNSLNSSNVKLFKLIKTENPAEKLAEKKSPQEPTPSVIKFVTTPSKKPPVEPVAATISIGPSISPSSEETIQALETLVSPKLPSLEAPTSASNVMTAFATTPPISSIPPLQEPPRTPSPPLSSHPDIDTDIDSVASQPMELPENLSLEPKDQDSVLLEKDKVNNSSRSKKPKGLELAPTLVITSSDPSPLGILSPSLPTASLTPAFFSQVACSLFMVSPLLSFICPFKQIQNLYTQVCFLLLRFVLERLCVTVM
The note with it: protein: recombinant; tags: N-terminal GST; dsDNA, one strand shown. In short, it runs like this: as §1

For the next test, the target named is T9, ETV2 (Homo sapiens, UniProt O00321 1-342).
T9 sequence: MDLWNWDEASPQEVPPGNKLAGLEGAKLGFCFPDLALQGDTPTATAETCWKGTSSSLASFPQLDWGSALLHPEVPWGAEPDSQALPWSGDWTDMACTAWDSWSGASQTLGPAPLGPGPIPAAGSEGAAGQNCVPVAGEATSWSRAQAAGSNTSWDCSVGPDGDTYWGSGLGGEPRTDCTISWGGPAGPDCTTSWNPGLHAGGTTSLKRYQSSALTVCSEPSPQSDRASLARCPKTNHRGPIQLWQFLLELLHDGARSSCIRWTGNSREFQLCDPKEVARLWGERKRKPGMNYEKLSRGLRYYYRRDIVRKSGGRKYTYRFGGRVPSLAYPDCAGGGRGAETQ
Conditions: protein: recombinant; tags: N-terminal GST; dsDNA, one strand shown. In short, it runs like this: as §1

The next test deals with T10, ELF3 (Homo sapiens, UniProt P78545 1-371).
T10 sequence: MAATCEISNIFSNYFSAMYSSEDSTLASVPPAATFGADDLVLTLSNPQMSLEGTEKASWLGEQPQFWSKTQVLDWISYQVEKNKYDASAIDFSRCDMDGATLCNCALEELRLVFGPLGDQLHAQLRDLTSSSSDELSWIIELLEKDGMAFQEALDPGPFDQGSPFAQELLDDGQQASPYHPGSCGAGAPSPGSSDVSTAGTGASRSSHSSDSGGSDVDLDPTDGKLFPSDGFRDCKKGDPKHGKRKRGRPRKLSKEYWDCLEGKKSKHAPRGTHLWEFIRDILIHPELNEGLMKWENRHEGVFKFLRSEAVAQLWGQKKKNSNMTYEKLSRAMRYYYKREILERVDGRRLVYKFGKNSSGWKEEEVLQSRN
Conditions: protein: recombinant; tags: N-terminal GST; dsDNA, one strand shown. In short, it runs like this: as §1

A further test has as its target ETV1 (Homo sapiens, UniProt P50549 1-477). Conditions: protein: recombinant; tags: N-terminal GST; dsDNA, one strand shown. In short, it runs like this: as §1

SPIB, sequence (Q01892 whole entry): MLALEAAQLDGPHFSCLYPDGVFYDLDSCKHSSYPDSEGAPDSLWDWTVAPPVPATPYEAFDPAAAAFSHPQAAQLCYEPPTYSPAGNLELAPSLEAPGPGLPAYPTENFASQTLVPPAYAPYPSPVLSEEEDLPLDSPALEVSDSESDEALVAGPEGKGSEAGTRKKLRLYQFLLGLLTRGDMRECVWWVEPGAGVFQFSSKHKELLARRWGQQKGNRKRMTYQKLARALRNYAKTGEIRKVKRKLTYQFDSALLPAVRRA
ETV5, sequence (P41161 whole entry): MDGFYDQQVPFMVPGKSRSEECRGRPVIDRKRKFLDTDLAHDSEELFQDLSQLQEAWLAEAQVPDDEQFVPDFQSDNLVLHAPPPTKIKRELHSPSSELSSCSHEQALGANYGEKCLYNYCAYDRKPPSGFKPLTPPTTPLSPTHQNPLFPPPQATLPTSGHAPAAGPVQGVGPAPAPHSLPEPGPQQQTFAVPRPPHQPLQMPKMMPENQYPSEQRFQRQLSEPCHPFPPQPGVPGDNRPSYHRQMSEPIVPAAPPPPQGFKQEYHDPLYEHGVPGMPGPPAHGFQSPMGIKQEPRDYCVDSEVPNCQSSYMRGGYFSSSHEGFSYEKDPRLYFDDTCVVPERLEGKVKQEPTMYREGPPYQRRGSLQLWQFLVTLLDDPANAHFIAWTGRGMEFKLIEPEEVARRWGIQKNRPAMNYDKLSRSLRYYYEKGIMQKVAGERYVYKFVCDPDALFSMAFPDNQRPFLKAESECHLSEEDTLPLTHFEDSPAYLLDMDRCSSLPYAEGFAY
ELF4, sequence (Q99607 whole entry): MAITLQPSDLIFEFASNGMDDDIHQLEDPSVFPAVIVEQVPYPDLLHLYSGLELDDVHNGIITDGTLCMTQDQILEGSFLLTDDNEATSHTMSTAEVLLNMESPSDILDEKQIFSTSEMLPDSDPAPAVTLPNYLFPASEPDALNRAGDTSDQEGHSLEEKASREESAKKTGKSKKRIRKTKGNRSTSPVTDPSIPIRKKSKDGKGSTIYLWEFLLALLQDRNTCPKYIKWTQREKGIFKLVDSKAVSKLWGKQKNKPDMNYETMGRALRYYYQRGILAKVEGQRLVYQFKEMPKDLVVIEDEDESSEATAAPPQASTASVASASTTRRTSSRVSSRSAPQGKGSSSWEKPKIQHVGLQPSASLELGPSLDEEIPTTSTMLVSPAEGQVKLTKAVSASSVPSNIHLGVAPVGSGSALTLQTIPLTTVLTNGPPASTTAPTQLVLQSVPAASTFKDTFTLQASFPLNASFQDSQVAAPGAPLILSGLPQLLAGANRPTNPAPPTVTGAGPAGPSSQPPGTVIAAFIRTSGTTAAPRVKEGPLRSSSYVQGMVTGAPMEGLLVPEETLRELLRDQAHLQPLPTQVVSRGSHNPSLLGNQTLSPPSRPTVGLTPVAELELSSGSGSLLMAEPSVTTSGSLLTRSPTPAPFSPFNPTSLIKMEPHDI
ETV1, sequence (P50549 whole entry): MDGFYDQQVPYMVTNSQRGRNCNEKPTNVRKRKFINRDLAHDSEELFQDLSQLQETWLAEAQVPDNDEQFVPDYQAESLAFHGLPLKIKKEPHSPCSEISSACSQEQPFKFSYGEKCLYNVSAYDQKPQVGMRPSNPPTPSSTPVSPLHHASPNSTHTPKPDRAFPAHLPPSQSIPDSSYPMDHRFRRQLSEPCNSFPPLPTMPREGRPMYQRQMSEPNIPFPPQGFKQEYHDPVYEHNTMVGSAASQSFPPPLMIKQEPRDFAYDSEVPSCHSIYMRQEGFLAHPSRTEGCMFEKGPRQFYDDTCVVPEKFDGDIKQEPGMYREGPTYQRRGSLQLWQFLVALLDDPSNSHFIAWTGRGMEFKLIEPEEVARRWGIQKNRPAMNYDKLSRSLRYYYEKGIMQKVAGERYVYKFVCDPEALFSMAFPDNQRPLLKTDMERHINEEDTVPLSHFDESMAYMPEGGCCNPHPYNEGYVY

Regarding ACACGA, the binding signal with FLI1 is 1.08 fold enrichment (6-mer frequency, TF over GST control); with ELK1, 1.1 fold enrichment (6-mer frequency, TF over GST control); with GABPA it was 1.11 fold enrichment (6-mer frequency, TF over GST control); with ERG it was 1.02 fold enrichment (6-mer frequency, TF over GST control); in the test with ELF1 it was 1.1 fold enrichment (6-mer frequency, TF over GST control); with SPI1 it was 1.07 fold enrichment (6-mer frequency, TF over GST control). Besides, the binding signal with SPIB was 1.04 fold enrichment (6-mer frequency, TF over GST control); in the test with ELK3, 1.1 fold enrichment (6-mer frequency, TF over GST control); in the test with FEV it was 1.1 fold enrichment (6-mer frequency, TF over GST control); with ETV5, 1.15 fold enrichment (6-mer frequency, TF over GST control); in the test with HSF1, 1.02 fold enrichment (6-mer frequency, TF over GST control); with SPIC it was 1.11 fold enrichment (6-mer frequency, TF over GST control). In addition, the binding signal with ELF4 is 1.2 fold enrichment (6-mer frequency, TF over GST control); in the test with ELK4, 1.16 fold enrichment (6-mer frequency, TF over GST control); in the test with ETV2 it was 1.08 fold enrichment (6-mer frequency, TF over GST control); with ELF3 it was 1.01 fold enrichment (6-mer frequency, TF over GST control); with ETV1 it was 1.1 fold enrichment (6-mer frequency, TF over GST control).
